Screens from PubChem.
Hits are enriched below; roughly 3.1% of the tested compounds scored in any of these assays.
uPA surface inh: blocks generation of uPA at the cell surface. cell surface uPA generation assay, qHTS. Potency, µM (titrated, usually from 38.3 µM), for the others: at the highest dose activity change, negative = inhibition, most hits filed as inhibitors. actives 0.31% (n = 330,000). AID 540303; active means well fitted inhibition curve with a large enough effect; inconclusive means small, poorly fitted or top-dose-only effect; inactive means no such curve, though single readings can be large or run the other way; tested in mouse RAW 264.7 cells; further: potency means the concentration at half of the fitted maximal effect; on the % scale 0 is the no-effect control and ±100 the full control effect; nearly all actives have a fitted effect of over 55% in size
DRD3 antagonist: antagonists of human D3 dopamine receptor. actives 2.5% (n = 360,000). AID 652054. max response, negative = inhibition, %. D3R cells, DiscoveRx beta-arrestin luminescence, antagonist mode; stronger effect = lower value. P35462; in the data active means max response below about -50%; inconclusive means no clear call, values can overlap the other calls; further: on the % scale 0 is the no-effect control and ±100 the full control effect
Target sequence (P35462 whole entry, looked up): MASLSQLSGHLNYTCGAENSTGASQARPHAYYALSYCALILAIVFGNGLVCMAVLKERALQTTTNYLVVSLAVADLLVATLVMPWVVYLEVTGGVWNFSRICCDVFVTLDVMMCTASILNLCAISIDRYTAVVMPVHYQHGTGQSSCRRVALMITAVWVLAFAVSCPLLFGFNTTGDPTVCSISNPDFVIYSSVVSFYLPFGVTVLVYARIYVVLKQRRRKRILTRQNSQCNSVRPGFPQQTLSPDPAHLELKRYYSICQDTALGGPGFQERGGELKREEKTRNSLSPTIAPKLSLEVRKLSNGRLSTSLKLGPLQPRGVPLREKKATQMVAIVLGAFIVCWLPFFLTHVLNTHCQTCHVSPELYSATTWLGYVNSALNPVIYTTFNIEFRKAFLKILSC
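Cells expressing the human receptor were seeded at 1500 cells/well, incubated overnight at 37 degrees C in 5% CO2, then exposed to library compounds with dopamine controls for 90 minutes at 37 degrees C before luminescent detection.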
RGS4 inh: human RGS4 inhibition | Potency, µM (top dose mostly 114 µM), for inactives: at the top dose activity change, negative = inhibition, usual class: inhibitors | AID 504845 | actives 0.039% (n = 390,000) | Transcreener GDP fluorescence polarization, RGS4-accelerated GTP hydrolysis | P49798; active means well fitted inhibition curve with a large enough effect; inconclusive means small, poorly fitted or top-dose-only effect; inactive means no such curve, though single readings can be large or run the other way; further: potency means the concentration at half of the fitted maximal effect; on the % scale 0 is the no-effect control and ±100 the full control effect; nearly all actives have a fitted effect of over 75% in size
Target sequence (P49798 whole entry, looked up): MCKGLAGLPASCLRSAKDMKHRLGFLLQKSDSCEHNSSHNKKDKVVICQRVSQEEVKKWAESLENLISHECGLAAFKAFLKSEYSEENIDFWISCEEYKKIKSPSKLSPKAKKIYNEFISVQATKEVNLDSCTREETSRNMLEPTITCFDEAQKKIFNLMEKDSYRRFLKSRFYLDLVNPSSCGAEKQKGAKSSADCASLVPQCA
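MLSMR compounds (23 nl, pin-transferred) preincubated 10 min at room temperature with a 500nM (2x) first reagent, then RGS4 at 900nM (2x) plus Transcreener GDP mix added; fluorescence polarization (620/688 nm) read before and after 90 min at 30 °C.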
D3 ag: agonists of human D3 dopamine receptor | P35462 | D3R DiscoveRx beta-arrestin cells, luminescence, 90 min | max activation, % | actives 0.58% (n = 410,000) | AID 652048; in the data active means max activation above about 30%; further: 0% is about no effect
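Agonist-mode cell screen: cells plated at 1500/well and incubated overnight at 37 °C, then exposed to library compounds for 90 min at 37 °C. Detection reagent was added for 30–60 min at room temperature, and luminescence was read.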
* marks the source's active call; other numbers are inactive results; ? = inconclusive; . = not tested or not shown; ! = not confirmed by another sample; [ ] = dose if it differs, or a comment.

SMILES | uPA surface inh | DRD3 antagonist | RGS4 inh | D3 ag
CCCCn1c(N)c(S(=O)(=O)c2ccc(C)cc2)c2nc3ccccc3nc21 | 3% | 11 | 5% | 32*
COc1ccc2c(c1)CC(C(=O)Nc1ccc(Br)c(C)c1)CO2 (configuration not stated) | . | . | 0% | 1
OC(CNC1Cc2ccccc2C1)COc1ccc(Cl)cc1 (configuration not stated) | 14% | ? | -9% | -11
O=C(C1CCCN(Cc2ccccc2Br)C1)N1CCCCC1 (configuration not stated) | 5% | -85* | -12% | -6
CCN(CC)CCN(Cc1cc2cc3c(cc2[nH]c1=O)OCO3)C(=S)NCCCOC | -5% | -52* | -7% | -6
CCCN(CCC)CC(O)CN(c1cc([N+](=O)[O-])ccc1OC)S(=O)(=O)c1ccccc1 (configuration not stated) | -8% | -65* | 5% | -1
OC(CC#CCN1CCCC1)(c1ccccc1)c1ccccc1 | 2% | -4 | 16% | -23
CC(C)=CCC/C(C)=C/CNC(=O)C[C@H]1C[C@H](C(=O)N2CCOCC2)[C@@]2(C)c3[nH]c4cc(CCC(=O)N(C)C)ccc4c3CCN2C1=O | 10µM* | 34 | 5% | -10
COc1ccc(NC(=O)/C(C#N)=C/c2ccc(OCc3cc(=O)n4nc(C)sc4n3)cc2)cc1 | . | . | -39% | -14
CCC(=O)N1CCc2cc(S(=O)(=O)CCC(=O)NCc3ccccc3Cl)ccc21 | . | . | 25% | -3
O=C1C=CC(=O)c2c(O)c(N3CCN(CCOCCO)CC3)c(Br)c(O)c21 | -10% | -95* | ? | -18
COc1ccc(CCN(C)CC(O)COC(c2ccc(F)cc2)c2ccc(F)cc2)cc1OC (configuration not stated) | -7% | -61* | 14% | -20
CCO[C@@H]1OC(C(=O)N2CCOCC2)=C[C@H](C2CC2)[C@H]1CCCO | -10% | 11 | 4% | 5
N#Cc1cc2c(nc1SCc1ccccc1)CCCCC2 | 0% | 5 | -36%[11.4 µM] | 0
COc1ccc(CN2CC(COCc3ccccc3)Oc3ccccc3S2(=O)=O)cc1 (configuration not stated) | -10% | 0 | -9% | 41*
COc1cc(C(CCN2CCCC2)c2c(OC)cc(OC)c3c2OC(=O)CC3c2ccc(N(C)C)cc2)cc(OC)c1OC (configuration not stated) | . | . | -24% | .
CC(C)CC1Nc2ncnc(N3CCCCC3)c2N(Cc2ccccc2)C1=O (configuration not stated) | -12% | -4 | 18% | -24
CCCCNc1c(-c2ccc(SC(C)CC)cc2)nc2ccccn12 (configuration not stated) | 2µM* | 52 | 14% | 30*!
Cc1ccc(NC(=O)c2sc(-n3nc(C)c(Cc4ccc5c(c4)OCO5)c3C)nc2C)cc1C | . | . | -6% | -7
COc1cc(NC(=O)CC2C(=O)N(c3cccc(C)c3)C(=O)N2Cc2ccco2)cc(OC)c1 (configuration not stated) | . | . | 24% | 62*
CC(CCN1CCN(c2ccccn2)CC1)c1ccccc1 (configuration not stated) | 1% | ? | 38% | 6
CC1CC(C)CN(CCCSc2ccccc2)C1 (configuration not stated) | -3% | -51* | -39% | -10
CCc1ccc(OCC(=O)Nc2ccc3c(c2)c2ccccc2n3CC)cc1 | . | . | -7% | -9
OC(CC#CCN1CCCCC1)(c1ccccc1)c1ccccc1 | -5% | -52* | -18% | -36
COc1cc(OC)cc(-c2c(C#Cc3ccsc3)c3cc(-c4ccc(OC)c(F)c4)ccc3n2C)c1 | 1% | 1 | 1% | 50*
SMILES | uPA surface inh | DRD3 antagonist | RGS4 inh | D3 ag
COc1ccc(-c2nc(CN3CCC(C(=O)NCc4ccc(C)cc4)CC3)c(C)o2)cc1OC | . | . | -7% | 0
O=C(CNC1CCCCC1)NN=C(c1ccccc1)c1ccccc1 | . | 3 | 1% | -11
O=C(Nc1ccc2nc(SCC(=O)N3CCOCC3)sc2c1)c1ccccc1Cl | . | . | 15% | 0
O=C(NCc1cccnc1)c1ccc(-c2ccccc2[N+](=O)[O-])o1 | -3% | -55* | -18% | -6
CCOC(=O)c1c(-c2cccs2)csc1NC(=O)CCCC(=O)O | . | -5 | 12% | 44*
COc1cc2c(N3CCN(C(=O)Nc4ccc(OC(C)C)cc4)CC3)ncnc2cc1OCCCN1CCCCC1 | . | . | . | -23
CC(C)c1ccc(NC(=O)Cn2cc(S(=O)(=O)Cc3cccc(Cl)c3)c3ccccc32)cc1 | . | . | -1% | 2
Cc1ccc(CNCCC2=CCCCC2)cc1 | . | -67* | 0% | -50
CC(CN1CCCCC1)OC(=O)C1c2ccccc2Oc2ccccc21 (configuration not stated) | 3% | -63* | 1% | -3
CC1(C)CC(=O)C2=C(C1)OC1=C(C(=O)CC(C)(C)C1)C2c1cccc([N+](=O)[O-])c1 | . | -78* | . | -13
O=C(NC(c1cccnc1)c1ccc2c(c1)OCO2)C1CCN(CCOc2ccc(Cl)cc2Cl)CC1 (configuration not stated) | . | -69* | . | -14
CCOC(=O)N1CCN(C(=O)CSc2nc3c([nH]c4ccccc43)c(=O)n2CC)CC1 | -12% | 27 | -16% | 46*
CCOC(=O)C1(Cc2ccccc2C(F)(F)F)CCN(C(C)CSC)CC1 (configuration not stated) | -3% | -54* | 2% | -11
Cc1cccc(C)c1OCCN1CCCC1 | 2% | -8 | 5% | -10
CC(C)n1cc(CN2CCC(C(=O)Nc3ccc(Oc4ccccc4F)cc3)CC2)cn1 | ? | -61* | -14% | 0
CN(C)CCC=C1c2ccccc2C=Cc2ccccc21 | -28% | -120* | -13%[56.9 µM] | -95
Cc1csc2ncnc(N3CCN(C(=S)Nc4ccc(F)cc4F)CC3)c12 | 4% | 19 | -7% | 41*
CCOC(=O)C1CCN(Cc2ccc(N(C)C)cc2)CC1 | -1% | -51* | 6% | -8
Cc1c(Cl)cccc1NC(=O)CN1C(=O)c2ccccc2Sc2ncccc21 | . | . | 20% | -13
CC(C)(C)NC(=O)Cn1cc(S(=O)(=O)Cc2ccccc2Cl)c2ccccc21 | . | . | -1% | 1
OCCN1CCN(C2CCC(c3ccc(F)cc3)c3ccc(F)cc32)CC1 (configuration not stated) | 2% | -63* | -30% | -21
COc1ccc(CCNC(=S)NC2CCN(Cc3ccccc3)CC2)cc1 | -2% | -83* | -26% | -20
O=S(=O)(Nc1ccc(-n2cccc2)cc1)c1ccc(Cl)cc1Cl | 10% | -53* | -2% | -1
c1ccc(N/N=C(\Cc2nc3ccccc3[nH]2)c2ccccc2)cc1 | ? | 4 | ? | 1
COc1ccc(OC(=O)N2C/C(=C/c3ccccc3)C(=O)/C(=C\c3ccccc3)C2)cc1 | -12% | -15 | -52% | -8
CCOc1ccc(N=C2NC(=O)S/C2=C\c2ccc(Cl)cc2)cc1 | -6% | -2 | -9% | -1
N#Cc1ccsc1NC(=O)c1cnccn1 | 1% | -52* | 7% | -3
